# Source: paper PMC7862700, “An all-to-all approach to the identification of sequence-specific readers for epigenetic DNA modifications on cytosine”
# Legend:
# Assay in all cases: DAPPL (digital affinity profiling via proximity ligation, sequencing); 10 mM Tris-HCl pH 7.5, 50 mM NaCl, 1 mM DTT, 4% glycerol, room temperature, 30 min; GST-TFs on glutathione beads, 16-mer random dsDNA library, 0.1% formaldehyde crosslink after washing; high values mean tight binding
# Conditions in all cases: protein: recombinant; tags: N-terminal GST; dsDNA, one strand shown
# [1] = molecular target: T1, ELK1 (Homo sapiens, UniProt P19419 1-428)
# T1 sequence: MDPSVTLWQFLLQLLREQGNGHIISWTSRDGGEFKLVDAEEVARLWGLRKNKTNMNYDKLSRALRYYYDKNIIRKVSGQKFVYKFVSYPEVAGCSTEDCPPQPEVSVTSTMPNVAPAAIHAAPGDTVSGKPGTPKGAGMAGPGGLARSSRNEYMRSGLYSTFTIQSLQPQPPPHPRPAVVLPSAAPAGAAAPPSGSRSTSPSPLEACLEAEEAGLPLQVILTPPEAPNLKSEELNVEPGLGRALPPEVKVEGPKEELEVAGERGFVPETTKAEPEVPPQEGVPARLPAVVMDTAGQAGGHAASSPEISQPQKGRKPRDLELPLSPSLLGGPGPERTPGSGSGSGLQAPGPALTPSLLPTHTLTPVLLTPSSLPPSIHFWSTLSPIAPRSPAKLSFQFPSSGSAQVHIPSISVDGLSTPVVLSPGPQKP
# Outline: (§1)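 Pools were built from human transcription factors expressed in yeast as GST fusions, captured on glutathione beads and DNA-barcoded, along with a tag-only sample. Incubation with 200 nmole of a 16-mer random double-stranded DNA library lasted 30 min at room temperature in Tris/NaCl/DTT/glycerol buffer, and was followed by washing, 0.1% formaldehyde crosslinking, proximity ligation, PCR amplification and Illumina NextSeq500 sequencing. Binding signal is the quotient of each hexamer's read frequency for a factor and its frequency for the tag-only sample.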
# [2] = molecular target: T2, GABPA (Homo sapiens, UniProt Q06546 1-454)
# T2 sequence: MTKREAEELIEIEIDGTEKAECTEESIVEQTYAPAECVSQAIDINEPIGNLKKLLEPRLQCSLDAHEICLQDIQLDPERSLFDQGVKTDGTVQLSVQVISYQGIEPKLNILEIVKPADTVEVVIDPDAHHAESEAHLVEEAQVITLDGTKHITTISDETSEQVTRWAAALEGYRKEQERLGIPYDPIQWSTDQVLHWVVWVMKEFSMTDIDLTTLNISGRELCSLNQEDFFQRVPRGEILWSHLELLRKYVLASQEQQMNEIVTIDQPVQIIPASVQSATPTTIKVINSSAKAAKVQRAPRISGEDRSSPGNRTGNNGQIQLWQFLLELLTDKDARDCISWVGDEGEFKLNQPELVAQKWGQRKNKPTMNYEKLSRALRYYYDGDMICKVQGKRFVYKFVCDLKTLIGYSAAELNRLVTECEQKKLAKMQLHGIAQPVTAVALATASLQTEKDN
# Outline: as §1
# [3] = molecular target: T3, ERG (Homo sapiens, UniProt P11308 1-479)
# T3 sequence: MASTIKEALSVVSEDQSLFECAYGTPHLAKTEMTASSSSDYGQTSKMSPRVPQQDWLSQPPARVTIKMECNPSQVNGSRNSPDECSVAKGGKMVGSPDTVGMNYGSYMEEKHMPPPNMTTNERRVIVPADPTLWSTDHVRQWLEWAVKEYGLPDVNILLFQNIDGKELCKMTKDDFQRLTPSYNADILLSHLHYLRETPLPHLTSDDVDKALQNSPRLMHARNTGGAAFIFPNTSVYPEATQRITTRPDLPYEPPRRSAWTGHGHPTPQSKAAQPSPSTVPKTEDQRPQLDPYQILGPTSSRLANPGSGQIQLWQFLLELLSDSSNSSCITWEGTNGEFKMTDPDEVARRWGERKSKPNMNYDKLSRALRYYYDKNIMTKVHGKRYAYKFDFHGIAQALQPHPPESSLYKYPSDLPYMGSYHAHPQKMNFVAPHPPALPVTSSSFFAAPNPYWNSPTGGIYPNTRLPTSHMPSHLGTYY
# Outline: as §1
# [4] = molecular target: ELF1 (Homo sapiens, UniProt P32519 1-619)
# Outline: as §1
# [5] = molecular target: T4, EHF (Homo sapiens, UniProt Q9NZC4 1-300)
# T4 sequence: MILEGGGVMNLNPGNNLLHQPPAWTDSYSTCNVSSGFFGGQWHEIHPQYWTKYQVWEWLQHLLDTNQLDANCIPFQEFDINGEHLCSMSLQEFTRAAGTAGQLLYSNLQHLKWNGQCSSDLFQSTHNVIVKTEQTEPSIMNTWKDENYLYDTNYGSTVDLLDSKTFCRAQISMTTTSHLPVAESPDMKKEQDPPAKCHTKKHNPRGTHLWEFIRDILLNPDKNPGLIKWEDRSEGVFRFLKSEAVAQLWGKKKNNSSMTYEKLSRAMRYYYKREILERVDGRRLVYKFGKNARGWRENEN
# Outline: as §1
# [6] = molecular target: SPI1 (Homo sapiens, UniProt P17947 1-270)
# Outline: as §1
# [7] = molecular target: SPIB (Homo sapiens, UniProt Q01892 1-262)
# Outline: as §1
# [8] = molecular target: T5, FEV (Homo sapiens, UniProt Q99581 1-238)
# T5 sequence: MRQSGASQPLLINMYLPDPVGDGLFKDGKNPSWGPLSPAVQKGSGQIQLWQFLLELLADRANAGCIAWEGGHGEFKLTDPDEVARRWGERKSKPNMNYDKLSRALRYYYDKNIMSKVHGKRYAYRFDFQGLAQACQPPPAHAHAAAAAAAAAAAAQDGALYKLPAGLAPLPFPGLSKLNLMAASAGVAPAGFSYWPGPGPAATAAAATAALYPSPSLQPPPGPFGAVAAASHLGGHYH
# Outline: as §1
# [9] = molecular target: ETV5 (Homo sapiens, UniProt P41161 1-510)
# Outline: as §1
# [10] = molecular target: T6, ELK4 (Homo sapiens, UniProt P28324-2 1-405)
# T6 sequence: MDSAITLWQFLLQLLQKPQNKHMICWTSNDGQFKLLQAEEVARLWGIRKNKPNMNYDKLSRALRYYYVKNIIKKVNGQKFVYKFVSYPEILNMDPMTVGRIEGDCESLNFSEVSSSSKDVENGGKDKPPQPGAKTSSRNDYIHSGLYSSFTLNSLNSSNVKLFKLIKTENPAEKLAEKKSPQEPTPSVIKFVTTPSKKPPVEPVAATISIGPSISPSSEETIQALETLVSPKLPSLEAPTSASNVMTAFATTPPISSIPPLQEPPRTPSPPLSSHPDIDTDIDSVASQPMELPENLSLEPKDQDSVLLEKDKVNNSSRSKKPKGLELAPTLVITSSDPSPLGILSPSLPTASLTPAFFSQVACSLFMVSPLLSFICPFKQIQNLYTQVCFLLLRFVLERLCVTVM
# Outline: as §1
# [11] = molecular target: T7, ELF3 (Homo sapiens, UniProt P78545 1-371)
# T7 sequence: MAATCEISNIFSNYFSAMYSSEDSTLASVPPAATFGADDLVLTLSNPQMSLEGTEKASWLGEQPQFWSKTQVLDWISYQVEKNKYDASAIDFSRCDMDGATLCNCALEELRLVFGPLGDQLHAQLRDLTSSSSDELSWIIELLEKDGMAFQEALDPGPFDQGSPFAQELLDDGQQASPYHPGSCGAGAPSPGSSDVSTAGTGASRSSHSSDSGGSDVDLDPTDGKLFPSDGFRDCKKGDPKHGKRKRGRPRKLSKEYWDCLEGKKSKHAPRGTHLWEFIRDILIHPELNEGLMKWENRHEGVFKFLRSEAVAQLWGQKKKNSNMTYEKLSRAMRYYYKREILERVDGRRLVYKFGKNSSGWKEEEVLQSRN
# Outline: as §1
# [12] = molecular target: ETV1 (Homo sapiens, UniProt P50549 1-477)
# Outline: as §1
# [13] = molecular target: T8, ERF (Homo sapiens, UniProt P50548 1-548)
# T8 sequence: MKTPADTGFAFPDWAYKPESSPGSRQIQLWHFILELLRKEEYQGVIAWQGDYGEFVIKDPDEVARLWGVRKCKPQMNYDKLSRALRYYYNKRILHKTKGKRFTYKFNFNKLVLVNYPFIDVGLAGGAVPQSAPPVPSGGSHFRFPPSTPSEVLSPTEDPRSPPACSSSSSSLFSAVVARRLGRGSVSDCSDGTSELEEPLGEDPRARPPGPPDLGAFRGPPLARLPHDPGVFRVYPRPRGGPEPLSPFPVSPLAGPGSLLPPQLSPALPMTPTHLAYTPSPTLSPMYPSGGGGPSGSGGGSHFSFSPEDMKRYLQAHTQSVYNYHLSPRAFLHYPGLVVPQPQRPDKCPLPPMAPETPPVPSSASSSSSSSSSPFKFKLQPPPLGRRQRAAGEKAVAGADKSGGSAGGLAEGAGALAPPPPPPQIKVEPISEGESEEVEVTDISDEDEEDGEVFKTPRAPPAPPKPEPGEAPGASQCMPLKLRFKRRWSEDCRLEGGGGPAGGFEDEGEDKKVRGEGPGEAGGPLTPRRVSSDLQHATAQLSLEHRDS
# Outline: as §1
# [14] = molecular target: T9, ETV3L (Homo sapiens, UniProt Q6ZN32 1-361)
# T9 sequence: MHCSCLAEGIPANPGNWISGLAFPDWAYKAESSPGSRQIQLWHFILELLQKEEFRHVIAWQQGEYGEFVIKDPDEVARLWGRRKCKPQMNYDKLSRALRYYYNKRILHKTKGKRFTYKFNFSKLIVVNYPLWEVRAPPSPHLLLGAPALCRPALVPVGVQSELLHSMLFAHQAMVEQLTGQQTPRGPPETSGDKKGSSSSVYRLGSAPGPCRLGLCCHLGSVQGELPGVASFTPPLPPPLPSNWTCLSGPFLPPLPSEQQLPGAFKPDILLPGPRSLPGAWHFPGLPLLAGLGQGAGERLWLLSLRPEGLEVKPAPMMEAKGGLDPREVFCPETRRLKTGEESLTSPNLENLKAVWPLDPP
# Outline: as §1
# [15] = molecular target: T10, ETS2 (Homo sapiens, UniProt P15036 1-469)
# T10 sequence: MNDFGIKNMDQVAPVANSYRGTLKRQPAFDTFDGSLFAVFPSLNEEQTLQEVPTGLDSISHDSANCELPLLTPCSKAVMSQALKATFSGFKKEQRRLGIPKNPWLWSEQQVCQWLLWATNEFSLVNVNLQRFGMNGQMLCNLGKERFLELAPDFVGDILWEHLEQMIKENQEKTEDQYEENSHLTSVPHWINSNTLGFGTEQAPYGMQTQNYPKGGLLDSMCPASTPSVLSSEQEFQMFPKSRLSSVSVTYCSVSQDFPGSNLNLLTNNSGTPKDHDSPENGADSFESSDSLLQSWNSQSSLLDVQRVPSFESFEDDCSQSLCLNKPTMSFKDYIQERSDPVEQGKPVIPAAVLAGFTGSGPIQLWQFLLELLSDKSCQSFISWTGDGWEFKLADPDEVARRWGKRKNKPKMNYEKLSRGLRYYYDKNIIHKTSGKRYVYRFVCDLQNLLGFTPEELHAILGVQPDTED
# Outline: as §1
# [16] = molecular target: T11, SPDEF (Homo sapiens, UniProt O95238 1-335)
# T11 sequence: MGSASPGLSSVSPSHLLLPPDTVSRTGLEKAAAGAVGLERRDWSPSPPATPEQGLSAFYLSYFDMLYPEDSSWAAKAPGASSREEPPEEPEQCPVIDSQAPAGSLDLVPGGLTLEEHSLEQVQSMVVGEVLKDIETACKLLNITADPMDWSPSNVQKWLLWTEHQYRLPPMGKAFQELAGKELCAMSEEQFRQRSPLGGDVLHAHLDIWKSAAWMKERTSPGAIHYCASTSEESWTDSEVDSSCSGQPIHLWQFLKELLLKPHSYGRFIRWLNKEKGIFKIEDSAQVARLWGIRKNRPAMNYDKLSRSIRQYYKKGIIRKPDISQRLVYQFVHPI
# Outline: as §1
# [17] = molecular target: T12, ETV7 (Homo sapiens, UniProt Q9Y603 1-341)
# T12 sequence: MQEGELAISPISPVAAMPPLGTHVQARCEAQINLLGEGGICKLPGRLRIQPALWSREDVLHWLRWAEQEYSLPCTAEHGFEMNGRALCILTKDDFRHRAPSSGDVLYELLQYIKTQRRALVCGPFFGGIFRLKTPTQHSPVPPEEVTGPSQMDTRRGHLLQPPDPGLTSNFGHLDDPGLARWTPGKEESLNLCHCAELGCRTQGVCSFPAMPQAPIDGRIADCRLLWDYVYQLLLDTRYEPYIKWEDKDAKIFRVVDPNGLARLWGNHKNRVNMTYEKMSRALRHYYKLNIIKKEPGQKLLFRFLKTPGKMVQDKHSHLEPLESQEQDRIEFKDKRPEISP
# Outline: as §1
# [18] = molecular target: T13, ETV3 (Homo sapiens, UniProt P41162-2 1-143)
# T13 sequence: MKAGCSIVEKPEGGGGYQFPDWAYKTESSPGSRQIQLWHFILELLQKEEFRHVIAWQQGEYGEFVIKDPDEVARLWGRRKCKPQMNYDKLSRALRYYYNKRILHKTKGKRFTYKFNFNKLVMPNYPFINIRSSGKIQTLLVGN
# Outline: as §1
# [19] = molecular target: ETV6 (Homo sapiens, UniProt P41212 1-452)
# Outline: as §1
# Chain of ELF1 (P32519 whole entry): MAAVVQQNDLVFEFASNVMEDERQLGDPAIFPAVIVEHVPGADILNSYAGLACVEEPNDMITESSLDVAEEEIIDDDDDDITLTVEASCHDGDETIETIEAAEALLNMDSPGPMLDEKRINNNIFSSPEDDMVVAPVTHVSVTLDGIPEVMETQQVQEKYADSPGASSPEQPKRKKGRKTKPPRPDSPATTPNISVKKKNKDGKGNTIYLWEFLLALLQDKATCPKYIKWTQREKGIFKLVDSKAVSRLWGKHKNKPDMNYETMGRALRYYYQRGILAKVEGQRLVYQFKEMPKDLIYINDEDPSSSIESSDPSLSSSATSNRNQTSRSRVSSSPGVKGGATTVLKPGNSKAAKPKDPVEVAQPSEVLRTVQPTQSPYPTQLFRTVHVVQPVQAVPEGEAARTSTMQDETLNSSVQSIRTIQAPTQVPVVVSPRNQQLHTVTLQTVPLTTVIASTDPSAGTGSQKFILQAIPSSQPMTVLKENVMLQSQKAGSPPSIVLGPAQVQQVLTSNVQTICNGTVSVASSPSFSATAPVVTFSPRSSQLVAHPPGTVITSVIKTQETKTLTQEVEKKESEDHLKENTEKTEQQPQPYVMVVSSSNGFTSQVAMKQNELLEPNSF
# Chain of ETV5 (P41161 whole entry): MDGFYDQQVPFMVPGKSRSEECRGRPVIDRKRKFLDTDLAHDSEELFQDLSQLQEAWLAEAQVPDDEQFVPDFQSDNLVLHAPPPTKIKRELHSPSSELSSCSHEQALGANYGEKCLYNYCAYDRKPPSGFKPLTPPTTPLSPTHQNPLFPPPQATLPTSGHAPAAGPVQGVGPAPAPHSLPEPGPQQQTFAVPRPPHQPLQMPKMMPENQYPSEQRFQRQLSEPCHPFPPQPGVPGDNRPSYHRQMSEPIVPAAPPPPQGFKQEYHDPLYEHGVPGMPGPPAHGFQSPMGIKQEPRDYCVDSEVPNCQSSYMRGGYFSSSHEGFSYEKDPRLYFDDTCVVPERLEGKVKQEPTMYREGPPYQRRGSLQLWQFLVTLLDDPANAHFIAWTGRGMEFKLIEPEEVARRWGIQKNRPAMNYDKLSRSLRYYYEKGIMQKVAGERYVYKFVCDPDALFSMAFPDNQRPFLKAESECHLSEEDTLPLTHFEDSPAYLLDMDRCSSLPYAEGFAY
# Chain of ETV1 (P50549 whole entry): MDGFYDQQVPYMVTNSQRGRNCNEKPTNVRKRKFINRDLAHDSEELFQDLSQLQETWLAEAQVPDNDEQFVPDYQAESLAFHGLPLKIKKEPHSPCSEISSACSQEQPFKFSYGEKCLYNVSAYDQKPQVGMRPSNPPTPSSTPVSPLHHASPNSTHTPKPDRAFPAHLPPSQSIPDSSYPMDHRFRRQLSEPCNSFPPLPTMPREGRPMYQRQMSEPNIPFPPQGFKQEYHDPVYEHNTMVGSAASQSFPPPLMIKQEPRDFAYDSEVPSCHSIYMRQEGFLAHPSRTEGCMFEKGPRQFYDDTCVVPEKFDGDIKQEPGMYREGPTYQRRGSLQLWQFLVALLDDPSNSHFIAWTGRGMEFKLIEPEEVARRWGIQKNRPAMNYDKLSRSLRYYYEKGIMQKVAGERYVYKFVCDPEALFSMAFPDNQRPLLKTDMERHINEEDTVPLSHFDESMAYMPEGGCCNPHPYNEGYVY
# Chain of ETV6 (P41212 whole entry): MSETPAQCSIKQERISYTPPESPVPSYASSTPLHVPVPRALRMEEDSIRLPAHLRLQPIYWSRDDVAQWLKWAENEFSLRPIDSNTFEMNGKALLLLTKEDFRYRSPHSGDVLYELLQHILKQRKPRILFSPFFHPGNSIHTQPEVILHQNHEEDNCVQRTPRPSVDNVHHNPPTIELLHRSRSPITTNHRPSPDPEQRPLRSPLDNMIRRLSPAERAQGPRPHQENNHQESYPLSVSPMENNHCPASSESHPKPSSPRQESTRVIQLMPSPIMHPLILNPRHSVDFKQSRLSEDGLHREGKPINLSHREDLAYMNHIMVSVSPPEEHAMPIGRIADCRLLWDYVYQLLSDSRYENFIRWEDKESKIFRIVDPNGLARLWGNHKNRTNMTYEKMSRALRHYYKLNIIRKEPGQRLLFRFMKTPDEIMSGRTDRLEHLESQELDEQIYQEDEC
# Chain of SPIB (Q01892 whole entry): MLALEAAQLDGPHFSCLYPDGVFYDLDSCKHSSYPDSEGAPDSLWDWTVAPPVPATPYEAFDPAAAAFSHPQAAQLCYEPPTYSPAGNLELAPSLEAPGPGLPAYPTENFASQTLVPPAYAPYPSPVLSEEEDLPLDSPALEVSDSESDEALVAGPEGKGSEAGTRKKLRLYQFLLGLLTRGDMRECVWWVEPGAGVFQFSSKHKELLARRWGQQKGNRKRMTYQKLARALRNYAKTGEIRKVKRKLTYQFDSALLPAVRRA
sequence,measurement,setting,value
TGTAAG,binding signal,[1],"1.06 fold enrichment (6-mer frequency, TF over GST control)"
same,binding signal,[2],"1.03 fold enrichment (6-mer frequency, TF over GST control)"
same,binding signal,[3],"1.07 fold enrichment (6-mer frequency, TF over GST control)"
same,binding signal,[4],"1.11 fold enrichment (6-mer frequency, TF over GST control)"
same,binding signal,[5],"1.16 fold enrichment (6-mer frequency, TF over GST control)"
same,binding signal,[6],"1.12 fold enrichment (6-mer frequency, TF over GST control)"
same,binding signal,[7],"1.06 fold enrichment (6-mer frequency, TF over GST control)"
same,binding signal,[8],"1.06 fold enrichment (6-mer frequency, TF over GST control)"
same,binding signal,[9],"1.08 fold enrichment (6-mer frequency, TF over GST control)"
same,binding signal,[10],"1.06 fold enrichment (6-mer frequency, TF over GST control)"
same,binding signal,[11],"1.3 fold enrichment (6-mer frequency, TF over GST control)"
same,binding signal,[12],"1.06 fold enrichment (6-mer frequency, TF over GST control)"
same,binding signal,[13],"1.11 fold enrichment (6-mer frequency, TF over GST control)"
same,binding signal,[14],"1.03 fold enrichment (6-mer frequency, TF over GST control)"
same,binding signal,[15],"1.04 fold enrichment (6-mer frequency, TF over GST control)"
same,binding signal,[16],"1.13 fold enrichment (6-mer frequency, TF over GST control)"
same,binding signal,[17],"1.04 fold enrichment (6-mer frequency, TF over GST control)"
same,binding signal,[18],"1.17 fold enrichment (6-mer frequency, TF over GST control)"
same,binding signal,[19],"1.14 fold enrichment (6-mer frequency, TF over GST control)"
